Screening data (PubChem BioAssay)
Only some compounds are listed: those with a hit (about 21% of all), similar ones and a draw of the others.
Shiga inhibitor: A qHTS for Small Molecule Inhibitors of Shiga Toxin; 290,000 tested, 9.2% active; inhibition, % at 38.7 µM; Vero cells, Shiga toxin protein synthesis inhibition reporter; AID 2315, 2010; in the data active = inhibition mostly above about 28%, no sharp cut-off; inactive = mostly below about 43%
Pf growth 96h: Primary qHTS for delayed death inhibitors of the malarial parasite plastid, 96 hour incubation; 320,000 tested, 6.9% active; P. falciparum luciferase reporter growth, 96 h; Potency, µM (highest dose often 28.7 µM), hits mostly inhibitors; active = well fitted inhibition curve with a large enough effect; inconclusive = small, poorly fitted or top-dose-only effect, or another doubt; inactive = no such curve, though single readings can be large or run the other way
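Infected RBCs, 2% Hct / 0.05% parasitemia final; luciferase-reporter P. falciparum; cpd 96 h, 37 C, 5% CO2; luciferase detection reagent; luminescence.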
Pf growth 48h: Primary qHTS for delayed death inhibitors of the malarial parasite plastid, 48 hour incubation; P. falciparum luciferase growth in erythrocytes, 48 h; Potency, µM (series often up to 28.7 µM), hits mostly inhibitors; 310,000 tested, 5.9% active; active = well fitted inhibition curve with a large enough effect; inconclusive = small, poorly fitted or top-dose-only effect, or another doubt; inactive = no such curve, though single readings can be large or run the other way
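Cell-based growth assay: transgenic P. falciparum expressing firefly luciferase, cultured in red cells within RPMI 1640 containing 0.5% w/v Albumax, 24 mM bicarbonate and gentamycin. A drop in luciferase activity indicates inhibition.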
Cycloheximide cs: Cycloheximide Counterscreen for Small Molecule Inhibitors of Shiga Toxin | cell reporter, cycloheximide protein synthesis inhibition counterscreen | max response, % | 300,000 tested, 12% active | AID 2314, 2010; in the data active = max response mostly above about 13%, no sharp cut-off; inactive = mostly below about 14%; note: read at 38.3 µM for the half of the compounds with a filed dose
NS1 inh: qHTS Assay for Inhibitors of Influenza NS1 Protein Function; 270,000 tested, 0.4% active; Potency, µM (highest dose often 46.1 µM); note: actives are rising curves; nearly all actives have a fitted effect of over 50% in size
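OD600 was taken as the measure of yeast growth restored by compound in an NS1-expressing S. cerevisiae strain. Cells had been washed out of glucose medium and diluted 1:100 into galactose -URA medium, pH 6.0.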
SARS PLpro yeast: qHTS of Yeast-based Assay for SARS-CoV PLP; Potency, µM (highest dose often 32.9 µM), hits mostly activators; S. cerevisiae expressing SARS-CoV PLpro, growth rescue; 330,000 tested, 0.19% active; note: nearly all actives have a fitted effect of over 55% in size
Hits are given with their value; - = inactive; ? = inconclusive; . = no result given. Unless noted, calls come from the whole dose curve.

SMILES	Shiga inhibitor	Pf growth 96h	Pf growth 48h	Cycloheximide cs	NS1 inh	SARS PLpro yeast
COc1ccc(OC)c(-n2c(SCC(N)=O)nnc2-c2c[nH]c3ccccc23)c1	-	5.2µM	.	-	-	-
Cc1ccc(NC(=O)CN2CCCC2c2cccs2)cc1S(=O)(=O)N1CCCCC1 (stereo not drawn)	.	?	9.28µM	.	.	-
C[C@H](NC(=O)[C@@H](N)Cc1ccc(O)cc1)C(=O)NCC(=O)N[C@H]1CSSC[C@@H](C(=O)O)NC(=O)[C@H](CO)NC(=O)[C@H]([C@@H](C)O)NC(=O)[C@H](Cc2ccccc2)NC(=O)[C@H]([C@@H](C)O)NC(=O)[C@H](CCCCN)NC(=O)[C@@H](Cc2c[nH]c3ccccc23)NC(=O)[C@H](Cc2ccccc2)NC(=O)[C@H](Cc2ccccc2)NC(=O)[C@H](CC(N)=O)NC(=O)[C@H](CCCCN)NC1=O	-	.	.	-	.	.
C/C(=N\NS(=O)(=O)c1c(C)cc(C)cc1C)c1ccncc1	-	-	-	-	-	-
NC(=S)Nc1ccc(C(F)(F)F)cc1Cl	-	-	?	-	-	-
COc1ccc(C(C[N+](=O)[O-])c2c(C)[nH]c3ccccc23)cc1OC (stereo not drawn)	-	?	2.08µM	-	-	-
Cc1cc(C(=O)O)ccc1-n1c(C)cc(/C=C(/C#N)C(=O)Nc2ccccc2)c1C	-	-	?	-	-	-
CS(=O)(=O)c1ccc(Cl)c(NC(=O)CSc2nc3ccccc3c(=O)n2Cc2ccco2)c1	.	-	-	.	.	-
O=C(CNCc1ccc(Cl)cc1)Nc1ccc(C(=O)N2CCCCCC2)cc1	-	-	-	-	-	-
Cc1ccc(C(CC(=O)c2ccco2)SCCO)cc1 (stereo not drawn)	71.6	-	-	37.6	-	-
COc1ccnc(NCc2ccc(Cl)cc2)c1C#N	56	-	-	27	-	-
Cc1cc(NC(=O)CSc2nnc(-c3c[nH]c4ccccc34)n2-c2ccc(F)cc2)no1	-	-	-	-	-	-
O=C(NCCc1ccc(Cl)cc1)Nc1ccc(F)cc1	-	-	15µM	29	-	-
O=C(C1=C[C@H](C2CCCCC2)C[C@H](OCc2ccc(CO)cc2)O1)N1CCN(Cc2ccc3c(c2)OCO3)CC1	-	10.4µM	?	-	-	-
COc1ccccc1CCN1C(=S)NC(C)(C)CC1(C)O (stereo not drawn)	-	9.28µM	?	-	-	-
COc1ccc(/C=N/NC(=O)c2ccc(COc3cccc4cccnc34)cc2)cc1O	31.9	?	?	12.5	-	-
CCN(CC)S(=O)(=O)c1cccc(C(=O)Nc2cc(C)cc(C)c2)c1	39.2	?	-	16.7	-	-
Cc1nn2c(-c3cccc(NC(=O)CN4CCOCC4)c3)nnc2c2ccccc12	.	.	.	.	-	.
COc1ccc(C2C(C(=O)NCc3ccccn3)CCC(=O)N2c2cc(OC)c(OC)c(OC)c2)cc1 (stereo not drawn)	94	12µM	-	40	.	-
Cc1nn(CC(C)C)c(Cl)c1C(=O)N(C)CC(=O)Nc1c(Cl)cccc1Cl	-	-	-	-	-	-
CC1CCc2c(sc3ncn(N)c(=N)c23)C1 (stereo not drawn)	-	-	-	-	-	-
CC(C(=O)OCC(=O)c1ccc([N+](=O)[O-])cc1)N1C(=O)C2C3CCC(C3)C2C1=O (stereo not drawn)	-	10µM	-	-	.	-
CCCCn1c(=O)c(C(=O)Nc2ccccc2N)c(O)c2ccccc21	-	?	-	-	-	-
S=C=Nc1cccc(NC(=S)NCCCCNC(=S)Nc2cccc(N=C=S)c2)c1	-	.	.	-	.	.
COc1ccc(CNC(=O)c2c(O)c3cc(OC)c(OC)cc3[nH]c2=O)cc1OC	-	?	-	-	-	-
SMILES	Shiga inhibitor	Pf growth 96h	Pf growth 48h	Cycloheximide cs	NS1 inh	SARS PLpro yeast
Cn1c(=O)oc2cc(S(=O)(=O)NCCC(=O)NCc3ccc(F)cc3)ccc21	-	13µM	-	-	-	-
S=C(Nc1cccc(Cl)c1Cl)Nn1cnnc1	-	2.33µM	-	-	-	-
COc1cccc(-n2cc(CNC(=O)C3CCC(=O)N(C4CC4)C3)cn2)c1 (stereo not drawn)	-	-	-	-	-	-
CCOC(=O)c1c(C)n(Cc2ccc3c(c2)OCO3)c2ccc(O)cc12	-	.	-	30.2	-	-
CCOc1ncccc1C(=O)Nc1cccc(S(=O)(=O)N2CCOCC2)c1	.	.	.	.	.	-
COc1cc(Br)cc(CN2CCN(C=O)CC2)c1O	-	?	-	-	-	-
COCCN1C(=O)C(=O)/C(=C(/O)c2ccc(S(=O)(=O)N3CCCCC3)cc2)C1c1ccc(OC)cc1 (stereo not drawn)	-	-	-	-	-	-
CC1=C(C)CC(C(=O)NC2CCN(C(C)C)CC2)C(C(=O)O)C1 (stereo not drawn)	-	-	-	-	-	-
O=C1COc2ccc(N3C(=O)C=CC3=O)cc2N1	-	-	-	-	-	-
COc1ccc(NC(C)C(=O)Nc2ccc(C#N)cc2)cc1Cl (stereo not drawn)	-	2.33µM	.	-	-	-
COc1ccc(CNC(=O)COC(=O)c2cc(S(=O)(=O)N3CCOCC3)ccc2O)cc1OC	.	.	.	.	.	-
CC(C)Cn1c(=O)c(C(=O)NCc2ccccn2)c(O)c2ccccc21	-	-	11.7µM	-	-	-
Cc1cccc(-n2c(N)c(C(=O)NCCN3CCOCC3)c3nc4ccccc4nc32)c1	-	9.28µM	.	-	-	-
CC1(C)COCN1S(=O)(=O)c1ccc(C(=O)Nc2nnc(-c3ccc(Cl)s3)o2)cc1	-	-	4.15µM	-	-	-
CCCN(CCC)S(=O)(=O)c1ccc(C(=O)Nc2nnc(-c3cc(OC)cc(OC)c3)o2)cc1	-	?	.	-	-	-
Cc1ccc(Nc2nc(CSc3nnnn3C)cs2)cc1	42.3	-	-	39.3	-	-
Cc1cc(C(=O)O/N=C(\N)c2ccncc2)ccc1[N+](=O)[O-]	80.5	-	-	40.9	-	-
N#C/C(=C/c1ccc(N2CCOCC2)o1)C(=O)Nc1ccccc1	76	-	-	36	-	-
c1ccc(-c2ccc(-c3nc(-c4ccccn4)no3)cc2)cc1	-	?	.	-	-	-
O=C(C1COc2ccccc2O1)N1CCN(c2ccccc2F)CC1 (stereo not drawn)	-	?	11.7µM	-	-	-
Cc1nn(-c2ccccc2)c(Cl)c1C(=O)NCCCCNC(=O)c1c(C)nn(-c2ccccc2)c1Cl	-	.	13µM	-	-	-
CCc1c(C)nc2[nH]nc(-c3ccccc3)n2c1=O	-	-	-	15.3	-	-
O=C(Nc1ccccc1)c1nccn1Cc1ccc(F)cc1	64	-	-	28	.	-
O=C(O)CCCCCNC(=O)c1ccccc1	-	-	.	-	-	-
CCCCn1c(SCC(N)=O)nc2c(sc3ccccc32)c1=O	-	-	.	-	-	-
SMILES	Shiga inhibitor	Pf growth 96h	Pf growth 48h	Cycloheximide cs	NS1 inh	SARS PLpro yeast
C=CCn1c(O)c(C(CC)=Nc2cccc(C(=O)O)c2)c(=O)[nH]c1=O	76	-	-	76	-	-
CC1CC(C)CN(C(=O)c2ccc(-c3ccc([N+](=O)[O-])cc3)o2)C1 (stereo not drawn)	.	-	-	.	.	-
COc1ccc(/C=C2\C(=O)N(Cc3ccc(F)cc3)CC(=O)N2Cc2ccccc2)cc1	-	14.7µM	10.4µM	-	-	-
O=C(O)c1cccc(NC(=S)NC(=O)c2cccc(OCc3ccccc3)c2)c1	39	-	-	14	-	-
Cc1ccc(S(=O)(=O)c2c(C)cc(-c3ccccc3)[nH]c2=O)cc1	-	-	-	-	-	-
O=C(N=Nc1c(O)[nH]c2ccc([N+](=O)[O-])cc12)c1ccccc1Cl	-	-	-	-	-	-
Cc1cccc(C)c1NC(=S)/N=C/N(C)C	-	-	-	-	-	-
